Screens from PubChem.
An excerpt weighted towards active compounds, which were near 3.2% of everything screened.
TcdB inh – blocks C. difficile toxin B glycohydrolase activity. 350,000 compounds, 0.24% hits. AID 652162. TcdB glycohydrolase enzymatic assay, plate reader. inhibition, % at 9.99 µM. P18177; in the data active = inhibition above about 10%
FBA Mtb inh – inhibits M. tuberculosis FBA enzyme; P9WQA3; 360,000 compounds, 2.3% hits; purified M. tuberculosis FBA, fluorescence read-out; inhibition, % at 1 µM; in the data active = inhibition above about 27%;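 also: 0% = vehicle and 100% = reference inhibitor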
PrPC surface inh – reduces human prion protein on the cell surface; 370,000 compounds, 0.43% hits; P04156; cell surface PrPC, TR-FRET read-out; inhibition, % at 13.8 µM; in the data active = inhibition above about 24%; also: 0% = median of the test wells and 100% = reference compound wells
GDH-TPI counter – GDH-TPI coupled enzyme inhibition counter-screen; GDH-TPI coupled enzyme counterscreen, NADH absorbance; AID 588335; inhibition, % at 4.8 µM; 360,000 compounds, 1.2% hits; in the data active = inhibition above about 30%;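 also: 0% = DMSO wells and 100% = wells lacking the enzyme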
Yp Topo-I inh – inhibitors of Yersinia pestis topoisomerase I; Y. pestis Topo-I cleavage product accumulation, plate reader; activity, % at 10 µM; 360,000 compounds, 0.064% hits; AID 504884; in the data active = activity above about 50%, passing the limit was not always enough
PrPC TRFRET cf – confirmation of inhibitors of cell surface human prion protein | shares compounds with PrPC surface inh | 1,500 compounds, 65% hits | cell surface PrPC level, TR-FRET | inhibition, % at 13.8 µM; in the data active = inhibition above about 25%
LD9 cytotox – kills or reduces viability of LD9 cells in PrPc counter-screen | shares compounds with PrPC surface inh | inhibition, % at 13.8 µM | LD9 cells cytotoxicity, luminescence viability | 1,500 compounds, 29% hits; in the data active = inhibition above about 9.5%
The depositor's hits bear a star; x = no result given.

SMILES	TcdB inh	FBA Mtb inh	PrPC surface inh	GDH-TPI counter	Yp Topo-I inh	PrPC TRFRET cf	LD9 cytotox
CC(C)NC(=O)Nc1cccc2c1O[C@H](CN(C)C(=O)Nc1ccc(F)cc1)[C@@H](C)CN([C@H](C)CO)C2=O	1	x	x	x	x	x	x
C[C@H](O)C#Cc1ccc2c(c1)O[C@@H](CN(C)Cc1ccncc1)[C@H](C)CN([C@@H](C)CO)S2(=O)=O	0	x	x	x	x	x	x
O=C1CC(c2ccccc2)CC(O)=C1C=NCC1CCCO1 (configuration not stated)	x	1	3	11	6	x	x
C/C=C/c1cnc2c(c1)C(=O)N([C@H](C)CO)C[C@H](C)[C@@H](CN(C)S(=O)(=O)c1ccccc1)O2	1	x	x	x	x	x	x
CC(C)COC(=O)N(C)C[C@@H]1OCc2ccccc2-c2ccccc2C(=O)N([C@H](C)CO)C[C@@H]1C	0	x	x	x	x	x	x
CC1=CC2OC3CC4OC(=O)C=CC=CC(C(C)O)OCC(O)C(C)CC(=O)OCC2(CC1O)C4(C)C31CO1 (configuration not stated)	1	-1	88*	9	5	99*	60*
O=C(Nc1cccc(-c2nc3ccccc3[nH]2)c1)c1cccc(NC(=O)c2ccco2)c1	x	2	37*	7	5	-6	18*
Cc1ccc(S(=O)(=O)Nc2cccc3c2O[C@@H](CN(C)Cc2ccccc2)[C@@H](C)CN([C@@H](C)CO)C3=O)cc1	0	x	x	x	x	x	x
Cc1ccc(OCc2nc3ccccc3n2C(C)C(=O)Nc2c(C)cccc2C)cc1 (configuration not stated)	1	x	33*	x	x	26*	-3
COc1ccc(CN(C)C[C@@H]2OCCCC[C@@H](C)Oc3ccc(NS(=O)(=O)c4c(C)noc4C)cc3C(=O)N([C@@H](C)CO)C[C@@H]2C)cc1	0	x	x	x	x	x	x
CC(C)N1CCc2c(sc(NC(=O)C3CCCCC3)c2C(N)=O)C1	-5	-1	32*	-8	-3	8	3
COCCNC[C@H]1[C@@H](c2ccccc2)[C@@H](CO)N1c1nc(C)c(C)s1	1	x	x	x	x	x	x
O=C(N[C@H]1CC[C@@H](CCNS(=O)(=O)Cc2ccccc2)O[C@@H]1CO)c1ccccc1F	-2	x	x	x	x	x	x
CC(C)NC[C@H]1[C@@H](c2ccc(C3=CCCCC3)cc2)[C@@H](CO)N1C(=O)NC(C)C	0	x	x	x	x	x	x
C[C@H]1CCCCO[C@H](CN(C)C(=O)NC2CCCCC2)[C@@H](C)CN([C@@H](C)CO)C(=O)c2cc(NC(=O)C3CCCCC3)ccc2O1	1	x	x	x	x	x	x
CCSCCOC(=O)C1=C(C)N(C)C(=O)NC1c1cc(OC)ccc1OC (configuration not stated)	x	-1	43*	5	14	30*	-3
CC1(C)NC(=O)N(CC(O)COc2ccc(-c3ccc(C#N)cc3)cc2)C1=O (configuration not stated)	0	69*	30*	-1	-2	14	9
CSc1ccccc1-c1n[nH]c(=S)o1	2	13	66*	9	3	83*	-7
O=C(Nc1nccs1)[C@@H]1[C@@H](CO)[C@@H]2Cn3c(cccc3=O)[C@@H]2N1C(=O)C1CC1	0	x	x	x	x	x	x
COc1ccc(NC(=O)NNC(=O)COc2ccc3cc(Br)ccc3c2)cc1OC	0	0	42*	-9	0	69*	-7
CC(C)NC(=O)Nc1ccc2c(c1)C(=O)N([C@H](C)CO)C[C@H](C)[C@@H](CN(C)S(=O)(=O)c1cn(C)cn1)OCCCC[C@@H](C)O2	-1	x	x	x	x	x	x
NNC(=O)C(=O)Nc1ccc(O)cc1	10	-5	31*	-1	-6	-3	-6
Brc1cc(Br)c2ncnc(N3CCCCC3)c2c1	x	-1	75*	14	36	111*	-1
O=S(=O)(NC[C@@H]1[C@@H](c2ccccc2)[C@@H](CO)N1CC1CC1)c1ccccc1	0	x	x	x	x	x	x
N#Cc1ccccc1OCCCN1CCC(Cc2ccccc2)CC1	1	2	26*	7	33	4	10*
SMILES	TcdB inh	FBA Mtb inh	PrPC surface inh	GDH-TPI counter	Yp Topo-I inh	PrPC TRFRET cf	LD9 cytotox
CCOC(=O)c1sc(NC(=O)Nc2ccccc2)cc1C	-4	0	35*	6	-12	25*	22*
Cc1cc2cccc(C)c2nc1SCC(=O)NNC(=O)c1ccco1	1	4	55*	2	12	65*	-5
COc1ccc(NC(=O)CCSc2ccc3ccccc3n2)cc1	x	-3	56*	5	12	75*	-2
COc1cc(-c2nnco2)cc(OC)c1OC	1	x	-2	x	x	x	x
Cc1ccc(-c2n[nH]c(=S)n2Cc2ccccc2)cc1	x	7	-1	-6	2	x	x
COc1ccc(NC(=O)N(C)C[C@H]2Oc3ccc(N(C)C)cc3C(=O)N([C@H](C)CO)C[C@@H]2C)cc1	-1	x	x	x	x	x	x
C[C@H]1CCCCO[C@H](CN(C)C(=O)Nc2ccc(F)cc2)[C@@H](C)CN([C@@H](C)CO)C(=O)c2cc(NC(=O)C3CCCCC3)ccc2O1	0	x	x	x	x	x	x
CCOC(=O)Cn1c2ccccc2c2nc3ccccc3nc21	x	-1	1	15	1	x	x
COC(=O)c1c(-c2ccccc2)csc1N	x	3	2	3	9	x	x
Nn1c(SCc2ccc(Br)cc2)nnc1-c1n[nH]c2c1CCC2	x	x	25*	x	x	19	8
Cc1nc2ccc(-c3nc4cc(N)ccc4o3)cc2[nH]1	x	12	3	21	-4	x	x
N#CCCSc1ncnc2c1oc1ccccc12	x	-1	55*	9	4	47*	-5
COc1ccc(S(=O)(=O)N(C)C[C@@H]2Oc3ncc(C#CC(C)(C)O)cc3C(=O)N([C@H](C)CO)C[C@@H]2C)cc1	0	x	x	x	x	x	x
Cc1cc2cc(CNC(=O)c3cccs3)ccc2n1C	2	5	35*	1	5	17	3
CCN(Cc1ccccc1)c1ccc(/C=N/N2CCOCC2)cc1	-13	1	3	28	35	x	x
CCC(=O)N1CCc2cc(Br)cc(S(=O)(=O)N(C)c3ccc(OC)cc3OC)c21	1	1	30*	4	-1	6	-5
C[C@@H]1CN([C@H](C)CO)C(=O)c2cccc(NS(=O)(=O)c3ccccc3)c2O[C@@H]1CN(C)Cc1ccc(C(F)(F)F)cc1	1	x	x	x	x	x	x
C[C@H]1CN([C@@H](C)CO)C(=O)c2cccc(NS(=O)(=O)c3ccc(F)cc3)c2O[C@@H]1CN(C)S(=O)(=O)c1cn(C)cn1	0	x	x	x	x	x	x
COc1cccc(C(=O)NCc2ccc3c(c2)cc(C)n3C)c1	0	5	46*	3	7	49*	0
CCn1c(C)nc2cc(C(=O)N/N=C(\C)c3ccc(N4CCOCC4)cc3)ccc21	-1	-3	-3	17	6	x	x
